RN4220 kill = kills Staphylococcus aureus RN4220; S. aureus RN4220 growth, OD600, 16 h; inhibition, % (test concentration not listed); 0.33% of 330,000 active; in the data active = inhibition above about 85%;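 also: plate controls were untreated cells for no effect and reference antibiotic for full effect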
Vc quorum ag = induces V. cholerae light production without autoinducers. V. cholerae BH1578 lux reporter, luminescence, 6 h. activation, % at 18.7 µM. AID 588436. 0.16% of 350,000 active; in the data active = activation mostly above about 9.7%, no sharp cut-off
ugtP null kill = growth inhibition of S. aureus ugtP deletion strain; growth inhibition, % (no concentration beside the values); S. aureus RN4220 ugtP deletion, OD600 growth, 16 h; 0.54% of 330,000 active; AID 1259309; in the data active = growth inhibition above about 68%;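 also: plate controls were untreated wells for no effect and antibiotic for full effect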
TcdB inh = TcdB glycohydrolase inhibition. inhibition, % at 9.99 µM. 0.24% of 350,000 active. P18177. TcdB glycohydrolase enzymatic assay, plate reader; in the data active = inhibition above about 10%
* hit, by the source's call; i = inactive; nt = not tested or not shown. An excerpt weighted towards active compounds, which were near 0.67% of everything screened.

SMILES	RN4220 kill	Vc quorum ag	ugtP null kill	TcdB inh
CCOC(=O)c1oc2ccc(CNC3CCCCC3)c(Cl)c2c1C	-2	-5	82*	nt
O=C(C[C@@H]1CC[C@@H]2[C@H](COC[C@H](O)CN2C(=O)c2ccccn2)O1)NC1CCC1	nt	nt	nt	12*
CCN(CC)C(=O)c1sc(NC(=O)Cc2ccccc2)c(C#N)c1C	0	2	-5	nt
CCOC(=O)c1ccc(NC(=O)c2nc[nH]c2C(=O)NC(CC(C)C)C(=O)OCc2ccccc2)cc1 (stereo not given)	-5	nt	-31	nt
Cc1nc(S(=O)(=O)N(C)Cc2ccccc2)c(C#N)c(C)c1Cl	1	3	1	64*
Cn1nc(C(F)(F)F)c(C=NOCc2c(Cl)cccc2Cl)c1Cl	4	nt	93*	nt
FC(F)(F)Oc1ccc(NC(=S)Nc2ccc(OC(F)(F)F)cc2)cc1	99*	0	92*	0
N=c1c2c(n(Cc3ccc(Cl)c(Cl)c3)c3c1CCC3)CCCC2	91*	i	99*	nt
CC(C)(C)c1cc(NCCCn2ccnc2)n2ncc(-c3ccccc3)c2n1	58	0	85*	2
Clc1ccc(OCCCNCc2ccccc2)c2ccccc12	100*	0	95*	1
Cc1nn(C)cc1-c1n[nH]c(=S)n1-c1ccc(F)cc1	1	0	2	10*
CNC(=O)C[C@H]1CC[C@@H]2[C@H](COc3ccc(NC(=O)c4ccc(OC)cc4)cc3C(=O)N2C)O1	nt	nt	nt	17*
O=C(COc1ccc(Cl)cc1)Nc1ncc([N+](=O)[O-])s1	100*	0	98*	1
CCOc1cc(C=C2C(=O)ON=C2C)ccc1OCc1ccccc1	6	nt	3	nt
Cc1c(Nc2cc(=O)oc3ccccc23)c(=O)n(-c2ccccc2)n1C	9	17*	7	nt
COC(=O)C1C(O)C(C)C(O)C(C)C=CC=C(C)C(=O)Nc2c(C)c(OC(C)=O)c3c(c2O)C(=O)C(C)=C2OCOC(=C23)C(C)=CC(C)(O)C(O)C(C)C1O (stereo not given)	99*	nt	100*	nt
O=C(c1ccc([N+](=O)[O-])cc1)N1CCN(c2cccc3[nH]ccc23)CC1	1	0	4	10*
NC(=O)CC1NC(=O)c2cc([N+](=O)[O-])cc(I)c2OCCC(C(N)=O)NC(=O)C2CCCN2C1=O (stereo not given)	7	nt	0	nt
COc1ccc(Cn2c(/C=C/c3ccccc3)nc3ccccc32)cc1	-11	i	-29	nt
CC1C(=O)NN=C1c1ccc([N+](=O)[O-])cc1 (stereo not given)	nt	i	nt	10*
O=C(NN=Cc1cccc(O)c1)c1ccc(COc2ccc3c(c2)CCC3)o1	-2	nt	6	nt
Cc1c(C)c2c(c(C)c1O)CC[C@@](C)(CCCC(C)CCCC(C)CCCC(C)C)O2 (stereo not given in full)	6	nt	1	nt
CC(C)=C(NC(=O)c1ccccc1)C(=O)NC(Cc1ccccc1)C(=O)O (stereo not given)	5	15*	3	-2
Cc1nn(CCOc2ccccc2)c(=O)n1-c1ccc(Cl)cc1	4	-3	0	15*
COc1ccc(S(=O)(=O)N2CCOCC2)cc1NC(=O)COC(=O)c1[nH]c(C)c(C(C)=O)c1C	3	-1	4	13*
SMILES	RN4220 kill	Vc quorum ag	ugtP null kill	TcdB inh
CC(=O)c1ccc(Nc2ccc(-c3ccccc3F)nn2)cc1	nt	-1	nt	10*
CCn1c(SCC(=O)OC)nnc1-c1ccc(C)cc1	10	0	4	0
C#CCN1C(=O)C2(C(C#N)=C(N)OC(C)=C2C(=O)OCc2ccccc2)c2ccccc21 (stereo not given)	39	0	-4	nt
NC1=NC[C@H](Cc2ccc(O)cc2)N1CCc1cc(C(F)(F)F)cc(C(F)(F)F)c1	nt	0	nt	11*
CCN(CC)C(=O)C[n+]1cccc(C=NO)c1	4	nt	5	nt
O=C(CCl)N1c2ccccc2OCC1c1ccccc1 (stereo not given)	40	i	95*	1
CCCCN1C(=O)C(O)(CC(=O)c2ccccc2OC)c2ccccc21 (stereo not given)	2	0	8	-4
COc1ccc(-c2cn3cc(C)ccc3n2)cc1F	12	0	8	20*
CCOC1OC(C(=O)NCc2ccccc2)=CC(C(C)(C)C)C1CCCO (stereo not given)	3	nt	1	nt
COC(=O)CN1C(=S)N(c2ccc(OC)cc2)C(=O)/C1=C/c1ccc(OC)cc1	2	-1	6	0
O=C(C1=CC(C2CCCCC2)CC(OCCCCO)O1)N1CCN(Cc2ccc3c(c2)OCO3)CC1 (stereo not given)	4	nt	-15	nt
CO[C@@]1(NC(=O)C2SC(=C(C(N)=O)C(=O)O)S2)C(=O)N2C(C(=O)O)=C(CSc3nnnn3C)CS[C@@H]21 (stereo not given in full)	nt	-1	nt	0
O=C(O)c1ccc(-c2ccc(O)c(F)c2)cc1	nt	i	nt	18*
COc1cc(-c2nc(=S)[nH][nH]2)cc(OC)c1OC	-1	0	-2	30*
C=CCn1c(C)cc(C(=O)COC(=O)CCc2cc(OC)c(OC)c(OC)c2)c1C	4	-3	8	12*
COc1cc(C(=O)Nc2ccc(NC(=O)c3ccccc3)nc2)cc(OC)c1OC	-12	1	14	1
CCn1cc(C(=O)O)c(=O)c2cnc(N3CCN(C(=S)NC(=O)c4ccccc4Cl)CC3)nc21	99*	nt	94*	nt
COc1ccc(C(=O)N2CCCCC2)cc1S(=O)(=O)Nc1cccc(C(=O)O)c1	-3	-2	-1	0
Oc1ccc(Cc2ccccc2Cl)c(O)c1	-9	-7	-30	13*
O=C1c2ccccc2C(O)N1c1ccc(Cl)cc1 (stereo not given)	-6	0	-7	0
C=CCc1c(C)nc(C)nc1NN=Cc1ccc([N+](=O)[O-])cc1	-5	nt	-5	nt
CCOc1ccc2c(c1)c(N=O)c(O)n2C	4	0	90*	nt
CN(N=Cc1ccc(Cl)cc1Cl)c1ncc(Cl)cc1C(F)(F)F	-1	nt	54	nt
COc1ccc(Cl)cc1C(=O)NNC(=S)NC(=O)c1cc(-c2ccccc2)nc2ccccc12	93*	i	97*	nt
Cn1cc(C(=O)C(=O)NC2CC2)c2ccccc21	nt	-3	nt	0
SMILES	RN4220 kill	Vc quorum ag	ugtP null kill	TcdB inh
Cc1ccc(CNc2nnnn2C)cc1	3	0	7	1
Cc1cccc(C(=O)NNC(=O)c2ccc(Cl)cc2)c1O	-3	50*	4	nt
Cc1nn(CCOc2ccccc2)c(=O)n1-c1ccccc1	7	-14	2	nt
CC(C)OC(=O)c1cccc(C(=O)Oc2ccc(Br)cc2)n1	-4	-2	-4	nt
O=C(CCN1C(=O)C2C3C=CC(C3)C2C1=O)NC1CCCc2ccccc21 (stereo not given)	3	66*	0	nt
COc1ccc(C(=O)NCCCCc2ccccc2)cc1	-1	1	6	1
Nc1nonc1-n1nnc(C(=O)NN=Cc2cccs2)c1-c1ccc2c(c1)OCO2	0	nt	-1	nt
COC(=O)c1cc(NC(=S)Nc2cc(Cl)cc(Cl)c2)cc(C(=O)OC)c1	99*	0	99*	-4
Cc1ccc(-c2nc3ccccc3o2)cc1NC(=S)NC(=O)/C=C/c1ccco1	6	3	25	nt
